Records with an inconclusive call do not appear. Activity calls are given as the source filed them. The call rests on the fitted dose curve; in most records, active means well fitted inhibition curve with a large enough effect in the signal ratio, with a control signal flat (not every such curve was filed as active); inconclusive means small, poorly fitted or top-dose-only effect, or effect the other way, or a change in a side signal; inactive means flat fitted curve, though single readings scatter; the % refers to the signal ratio.

This assay deals with Glucocorticoid receptor (Homo sapiens) (UniProt P04150). Kind of assay: qHTS assay for small molecule antagonists of glucocorticoid receptor signaling (AID 588533). To be noted: HeLa MMTV-bla, GRE beta-lactamase ratio, antagonist mode, 18 h; series mostly up to 76.8 µM. The source says: NIH Chemical Genomics Center [NCGC] U.S. Environmental Protection Agency [EPA] National Institutes of Environmental Health Sciences [NIEHS] National Toxicology Program [NTP] NCGC Assay Overview The Glucocorticoid receptor (GR), a nuclear receptor subfamily member and its natural ligands includes […] etc. The GR is a validated drug target for inflammation. GR ligands such as dexamethasone are clinically available as anti-inflammatory drugs. Glucocorticoids implicate a role in carbohydrate, protein and lipid metabolisms and programmed cell death. They are also a component of many chemotherapy regimens for the treatment of leukemias, lymphomas, and myelomas because of their role in the induction of apoptosis.
Sequence of Glucocorticoid receptor (Homo sapiens) (P04150 whole entry, looked up): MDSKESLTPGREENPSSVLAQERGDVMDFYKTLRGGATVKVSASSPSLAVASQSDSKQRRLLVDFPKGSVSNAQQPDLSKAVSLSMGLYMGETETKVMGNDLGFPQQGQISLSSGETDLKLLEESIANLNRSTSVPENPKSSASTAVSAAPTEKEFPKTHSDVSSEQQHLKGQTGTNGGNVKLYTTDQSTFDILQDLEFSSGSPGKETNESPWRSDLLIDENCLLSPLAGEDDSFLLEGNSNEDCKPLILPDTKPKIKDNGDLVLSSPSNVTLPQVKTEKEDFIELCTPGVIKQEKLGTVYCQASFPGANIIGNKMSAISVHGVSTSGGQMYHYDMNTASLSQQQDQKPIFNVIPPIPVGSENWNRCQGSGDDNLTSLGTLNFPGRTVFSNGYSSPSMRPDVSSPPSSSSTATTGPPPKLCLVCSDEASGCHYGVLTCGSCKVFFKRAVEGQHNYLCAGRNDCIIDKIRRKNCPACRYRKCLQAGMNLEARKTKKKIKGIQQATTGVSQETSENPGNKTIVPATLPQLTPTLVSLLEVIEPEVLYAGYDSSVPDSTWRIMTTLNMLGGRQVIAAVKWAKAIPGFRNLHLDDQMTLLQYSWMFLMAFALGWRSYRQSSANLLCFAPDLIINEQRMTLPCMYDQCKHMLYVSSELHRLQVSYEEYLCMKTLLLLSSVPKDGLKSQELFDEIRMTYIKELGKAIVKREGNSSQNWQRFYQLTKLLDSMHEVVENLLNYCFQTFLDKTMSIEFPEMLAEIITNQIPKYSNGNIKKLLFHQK
NCGC Assay Protocol Summary Using a beta-lactamase reporter-gene under control of glucocorticoid response element (GRE), a cell-based assay [CellSensor MMTV-bla HeLa cell line assay developed by Invitrogen] was used to measure GR ligands signaling. CellSensor MMTV-bla HeLa cells were used with assay medium containing 1% charcoal/dextran treated FBS, 0.1 mM NEAA, 1 mM sodium pyruvate and 25mM HEPES. The assay was performed in clear bottom black Greiner 1536-well plates. Library compounds were measured for their ability to inhibit the reporter gene activity. Compounds were screened in a titration series in 1536-well format. […] Data was normalized relative to Dexamethasone control (2 nM, 100%), and DMSO only wells (basal, 0%). Concentration-response titration points for each compound were fitted to the Hill equation yielding concentrations of half-maximal inhibition (IC50) and maximal response (efficacy) values. qHTS protocol for GR beta-lactamase assay in antagonist mode [Step] [Parameter] [Value] [Description] 1. Reagent; 5 uL; 1500 cells/well 2. Incubation; 37 C for 3-5 hrs 3. Compounds; 23 nL; 0.59 nM to 92 uM 4. […] Agonist (Stimulator); 1uL; Dexamethasone at 2 nM (final) concentration 6. Incubation; 37 C for 18 hrs 7. Detection reagent; 1 uL of CCF4-dye 8. Incubation; RT for 2 hrs 9. Detection; Fluorescence; Envision plate reader
In the case of `CCCCCOC(=O)c1ccccc1C(=O)OCCCCC`, the outcome was inactive.

Consider `Cc1cccc(N)c1C`, for which the outcome was inactive.

With `CCCCOC(=O)c1ccccc1N`, the outcome was inactive.

For `O=Cc1ccc(Cl)cc1Cl`, the result was inactive.

For `S=c1[nH]c2ccccc2[nH]1`, the result was inactive.

In the case of `O=Cc1ccc2c(c1)OCO2`, the result was inactive.

For the compound `Cc1ccc2c(C)cccc2c1`, the result was inactive.

For the compound `C=CCCl`, the outcome was inactive.

`c1ccc(NNc2ccccc2)cc1`: the result was inactive.

On to `Cc1ccc2c(c1N)C(=O)c1ccccc1C2=O`, for which the outcome was inactive.

With `Cc1ccc(N)c(C)c1`, the outcome was inactive.

In the case of `COc1ccc(C=O)cc1`, the result was inactive.

As to `Cc1ccc(OP(=O)(Oc2ccc(C)cc2)Oc2ccc(C)cc2)cc1`, the outcome was inactive.

Take `ClP(Cl)(Cl)(Cl)Cl`: the result was inactive.

Regarding `OCC(Cl)CCl` (stereo not given), the outcome was inactive.

Regarding `CN(C)c1ccc(N(C)C)cc1`, the result was inactive.

`CCOC(=O)CBr`: the result was inactive.

As for `CC1CC(=O)O1` (stereo not given), the outcome was inactive.

As to `CCN(CC)CCO`, the result was inactive.

Take `CCCCOCC1CO1` (stereo not given): the result was inactive.

In the case of `OCCBr`, the result was inactive.

On to `O=[N+]([O-])c1ccccc1CCl`, for which the result was inactive.

For the compound `CC(C)CC(C)N` (stereo not given), the outcome was inactive.

Regarding `CC(C)(C)OOC(=O)c1ccccc1`, the outcome was inactive.

As to `Cl/C=C/Cl`, the result was inactive.

In the case of `c1ccc(OCC2CO2)cc1` (stereo not given), the result was inactive.

For the compound `C[N+](=O)[O-]`, the result was inactive.

Regarding `OC[P+](CO)(CO)CO`, the result was inactive.

In the case of `FC(Cl)(Cl)Cl`, the outcome was inactive.

As for `C(CCOCC1CO1)COCC1CO1` (stereo not given), the result was inactive.

`O=[N+]([O-])c1ccc(Cl)cc1`: the result was inactive.

With `c1ccoc1`, the result was inactive.

With `ClCCOCCCl`, the result was inactive.

As for `OCCCCO`, the result was inactive.

`CC(C)Br`: the outcome was inactive.

For the compound `ClCC(Cl)CCl`, the result was inactive.

For the compound `C=CCc1cc(OC)c2c(c1)OCO2`, the outcome was inactive.

Consider `Cc1cnc[nH]1`, for which the outcome was inactive.

As to `ClC(Br)Br`, the outcome was inactive.

In the case of `Clc1ccc(C(c2ccccc2Cl)C(Cl)(Cl)Cl)cc1` (stereo not given), the result was inactive.

(Values after PubChem BioAssay (NCATS).)
